Consider 34 compounds from PubChem BioAssay (NCI).

The panel holds about 83,000 compounds, 20% with a hit somewhere; the sample as a whole holds those more often.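 Treatment: one concentration, 48 hours, 96-well format. Scoring: percent growth, with anything below 10 considered active.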 A number with no mark means an inactive call. Active and inactive are the calls of the source.

In the experiment the test system is HCT-116 colon. Description: NCI-60 one-dose screen, 48 h (100 = growth as untreated, 0 = no growth, -100 = all killed). To be noted: 10 µM unless noted.
On to `N/C(=N\C(N)=N\c1nc2ccccc2s1)c1cccc(Cl)c1`, for which the growth was 73.8%.
In the case of `CCOC(=O)[C@@H](C)C[C@H](Cc1ccccc1)NC(=O)c1csc([C@@H](C[C@H](C(C)C)N(C)C(=O)[C@@H](NC(=O)[C@H]2C[C@H](O[Si](C)(C)C(C)(C)C)CCN2C)C(C)C)OC(C)=O)n1` it was -25.9% [9.25 µM] (active).
With `COC(=O)/C=C1\S/C(=N\NC(=O)c2cc3ccc2/C=C\c2ccc(cc2)/C=C\3)N(c2ccccc2)C1=O` the figure was 4.05% (active); with `NNC(=O)c1ccc(-n2nc(-c3ccccc3)c3ccccc32)cc1`, 82.2%.
With `NC(=NCCCOc1ccc(F)cc1)Nc1ccc(I)cc1`, the growth was 58.7%.
In the case of `N#CC1C(C#N)C(C(=O)c2ccc(Br)cc2)N2c3ccccc3C=CC12` (centres undefined) it was 68.5%; in that of `CCN1C(=O)/C(=C/C(=O)OC)S/C1=N\NC(=O)c1cc2ccc1/C=C\c1ccc(cc1)/C=C\2`, 49.5%; in that of `COc1ccccc1/C=C1\Oc2cc(OCCN3CCCC3)ccc2C1=O`, 47.1%.
For `Cc1cc2nc3c4ccc(Br)cc4n(CCN(C)C)c3nc2cc1C`, the growth was 9.24% (active).
On to `C/C(=N\Nc1cc(C)nc2ccc(Br)cc12)c1ccc([N+](=O)[O-])cc1`, for which the growth is 13.3%.
On to `COc1cc(C2C3CC4CCCC[C@H]4N3[C@@]3(C(=O)Nc4cc(Cl)ccc43)C2C(=O)c2nc3ccccc3[nH]2)cc(OC)c1OC` (some centres undefined), for which the growth was 34.7%.
With `O=C1OC(Cc2ccccc2)C1c1ccccc1` (centres undefined), the growth is 90.8%.
In the case of `CC(Oc1ccc(C(=O)O)cc1C(F)(F)F)c1ccc(Oc2ccccc2)cn1` (centres undefined) it was 103%; in that of `CC(Sc1nc2ccccc2c(=O)n1CCc1ccc(S(N)(=O)=O)cc1)C(=O)Nc1ccc(Cl)cc1` (centres undefined), 79.9%.
In the case of `CC1=CCC(OC(=O)C(C)(O)CCC(O)(C(=O)OC2(C)C=CC(O)(C(C)C)CC2)C(C)C)(C(C)C)CC1` (centres undefined) it was 101%.
In the case of `ClC1=C(Br)C(Br)(Br)C(=C(Br)Br)C1(Br)Br` it was 79.9%; in that of `C=C1C(=O)O[C@H]2[C@H]1CC/C(CNC(=O)C(C)c1ccc(CC(C)C)cc1)=C\CC[C@@]1(C)O[C@@H]21` (some centres undefined), -87.8% (active); in that of `CCCCCN1C=C/C(=C\C(=O)N2CCCc3ccccc32)c2ccccc21`, 66.5%.
Regarding `N#Cc1cc(-c2nc3ccccc3s2)c(=O)n(NS(=O)(=O)c2ccccc2)c1N`, the growth is 109%.
With `CCCOc1ccc(/C=N/Nc2cc(C)nc3ccc(Cl)cc23)cc1` the figure was -74.8% (active); with `Cc1cccc(NC(=O)Nc2ccc(-n3cnc4cc(-c5ccc(O)cc5)ccc43)cc2)c1`, 16.1%.
With `O=c1c2c(c(=O)n1O)c1c3ccc[nH]c3nc1c1nc3[nH]cccc3c12`, the growth was 72.7%.
Turning to `O=C(CNCCN1CCOCC1)N1c2cccc3cccc(c23)N(C(=O)CNCCN2CCOCC2)C1c1cn(-c2ccccc2)nc1-c1cccc([N+](=O)[O-])c1`, the growth was 50.7%.
In the case of `O=Cc1cc2ccccc2nc1Oc1ccc(C(F)(F)F)cc1` it was 102%; in that of `COc1ccc(C(=O)/C=C/c2cc3ccccc3n3nnnc23)cc1`, 106%.
With `CN1CCN(C(=O)[C@]23CCC(C)(C)C[C@H]2C2=CC[C@@H]4[C@@]5(C)C/C(=C/c6cccnc6)C(=O)C(C)(C)[C@@H]5CC[C@@]4(C)[C@]2(C)CC3)CC1` the figure was 20%; with `CCN(CC)c1ccc(/C=N/NC(=O)CSc2nc3ccccc3c(=O)n2CCc2ccc(S(N)(=O)=O)cc2)c(O)c1`, 10.7%.
In the case of `CCCCCCNC(=O)Nc1ccc2cc3ccc(NC(=O)NCCCCCC)cc3nc2c1` it was -18.9% (active); in that of `CCNC(=O)Oc1ccc(/C(=C(\C)c2ccccc2)c2ccc(OCCN(CC)CC)cc2)cc1`, 55.7%.
Consider `CC/C(=C\c1ccc(OC)cc1)C(=O)c1ccc(OC)cc1`, for which the growth is 90.8%.
In the case of `CCc1ccc(CNc2ccc(N3CCOCC3)c(C(=O)O)c2)cc1` it was 86.1%; in that of `Cc1ccc(NS(=O)(=O)c2ccc(-c3cnc(C4CC4)o3)cc2)cc1C(F)(F)F`, 41.1%.
In the case of `C/C(=N\NC(=O)CSc1nc2ccccc2c(=O)n1CCc1ccc(S(N)(=O)=O)cc1)c1ccccn1` it was 24.5%; in that of `C=C(CBr)[C@@H]1CC[C@]2(COC(C)=O)CC[C@]3(C)[C@H](CC[C@@H]4[C@@]5(C)CCCNC(C)(C)[C@@H]5CC[C@]43C)[C@@H]12`, 15.3%.
